Source: PubChem BioAssay (NCATS)
Inconclusive results are not listed. The source made the active and inactive calls. Unless noted, calls follow the shape of the dose curve; as a rule, active = well fitted curve in the direction sought with a large enough effect; inconclusive = small, poorly fitted or top-dose-only effect, or another doubt; inactive = no such curve, though single readings can be large; an effect the other way counts as inactive or inconclusive.

Legend:
[1] = biological target: Glucocorticoid receptor (Homo sapiens) (UniProt P04150); assay: GR-EFC Redistribution (AID 451; calls by dose curve; also: potency is read from the fitted curve at half-maximal effect); settings: CHO-K1 GR-EFC translocation, beta-gal luminescence, 2 h
How it was run: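 Translocation of GR-ED fusion to nuclear EA restores b-gal, read by luminescence after 1 h room-temperature detection. Engineered CHO-K1 biosensor cells, 1,000/well, exposed 2 h at 37 C to titrations up to 46 uM final.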

[2] = biological target: Mitogen-activated protein kinase 10 (Mus musculus) (UniProt Q61831); assay: JNK3 AlphaScreen Assay (AID 530; active = well fitted curve in either direction with a large enough effect, not every such curve was filed as active;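 also: kinase came from lysate of stimulated human HepG2 cells; signal reports phosphorylation of biotinylated GST-cJun 1-79 at Ser73 with 10 µM ATP; % is scaled to controls: 0 for no effect and ±100 for the full control effect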)
How it was run: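 Room-temperature AlphaScreen kinase assay; pre-activated HepG2 lysate as JNK3 source, biotin-GST-cJun(1-79) substrate, 10 uM ATP, compound 15 min preincubation.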

[3] = qHTS Assay for Lipid Storage Modulators (AID 1519; calls by dose curve); settings: Drosophila S3 cells, BODIPY lipid droplet/cell ratio, laser cytometry, cells loaded with oleic acid
How it was run: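 Cells seeded at 5,000 per well were treated with compounds over a concentration series and loaded with oleic acid (400 uM, as added). Lipid droplet fluorescence (488 nm excitation, 500-530 nm channel) was read by laser-scanning cytometry and normalized to 20 uM Triacsin C.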

[4] = biological target: Ubiquitin carboxyl-terminal hydrolase 1 (Homo sapiens) (UniProt O94782); assay: Inhibitors of USP1/UAF1: Pilot qHTS (AID 504865);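 also: rhodamine fluorescence freed from ubiquitin-rhodamine substrate followed over time; top concentration of the series differs between compounds; % is scaled to controls: 0 for no effect and ±100 for the full control effect; nearly all actives have a fitted effect of over 35% in size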
How it was run: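 Kinetic fluorescence assay: 1nM USP1/UAF1, 15 min compound preincubation, then 150nM Ub-Rho; 480/540 nm.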

[5] = test system: Zika virus NS2B-NS3 protease; assay: Primary screen GU AMC qHTS for Zika virus inhibitors (AID 1347154); also: nearly all actives have a fitted effect of over 70% in size; also: potency is read from the fitted curve at half-maximal effect;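 as to activity change, negative = inhibition: 0% = no-inhibitor control and -100% = no-enzyme control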
How it was run: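 Fluorogenic AMC-substrate cleavage by noncovalent NS2B-NS3 protease complex (25 nM, pH 8.0 Tris buffer with Tween 20) followed for 15 minutes at room temperature (~20% conversion). Percent inhibition from ex340/em450 signal change, fitted by 4-parameter Hill equation.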

[6] = Primary qHTS for small molecule stabilizers of the endoplasmic reticulum resident proteome: Secreted ER Calcium Modulated Protein (SERCaMP) assay (AID 1508630); also: % is scaled to controls: 0 for no effect and ±100 for the full control effect
How it was run: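 GLuc-SERCaMP-expressing SH-SY5Y cells, pretreated 16 h with compound, are challenged with thapsigargin to empty ER calcium stores; after 4 h, coelenterazine is added directly to the medium and luminescence is imaged.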

[7] = biological target: DNA repair nuclease/redox regulator APEX1 (Homo sapiens) (UniProt P27695); assay: qHTS Validation Assay for Inhibitors of the Human Apurinic/apyrimidinic Endonuclease 1 (APE1) (AID 1705;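 also: TAMRA fluorescence gain over two minutes as APE1 cuts a quenched THF abasic duplex; % is scaled to controls: 0 for no effect and ±100 for the full control effect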)
How it was run: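 Endonuclease activity of human APE1 is followed as dequenching when the enzyme incises a tetrahydrofuran abasic site in a short duplex labelled 5'-TAMRA/3'-BHQ-2 (50 nM final), after 15 min enzyme–compound preincubation at room temperature.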

[8] = Counterscreen for APE1 Inhibitors: Fluorescent Dye Displacement Validation Assay (AID 1707);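 also: plate controls were ThO with dsDNA and no compound for no effect and ThO without dsDNA for full effect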
How it was run: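 Assay buffer: Tris-HCl pH7.5 with 50mM NaCl, 2 mM MgCl2, 0.01% Tween-20. Dye 250 nM, duplex 50 nM final. Readout: decrease in ThO endpoint fluorescence, 480 nm excitation, 540 nm emission.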

[9] = biological target: Endonuclease 4 (Escherichia coli (strain K12)) (UniProt P0A6C1); assay: Counterscreen for APE1 Inhibitors: qHTS Validation Assay for Inhibitors of Endonuclease IV (AID 1708); also: % is scaled to controls: 0 for no effect and ±100 for the full control effect
How it was run: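 Enzymatic AP-site incision assay using a double-stranded THF substrate labelled with TAMRA and BHQ-2; released fluorescence signals activity. Enzyme 2 nM, substrate 50 nM, 15 min compound preincubation.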

[10] = qHTS for differential inhibitors of proliferation of Plasmodium falciparum line 7G8 (AID 1815);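 also: potency is read from the fitted curve at half-maximal effect; parasite growth measured after three days of incubation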
[11] = qHTS for differential inhibitors of proliferation of Plasmodium falciparum line GB4 (AID 1816); settings: Potency: Plasmodium falciparum GB4 proliferation inhibition;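 also: potency is read from the fitted curve at half-maximal effect; parasite growth measured after 72 h incubation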
[12] = qHTS for differential inhibitors of proliferation of Plasmodium falciparum line 3D7 (AID 1876); also: potency is read from the fitted curve at half-maximal effect
[13] = qHTS for differential inhibitors of proliferation of Plasmodium falciparum line D10 (AID 1877);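 also: potency is read from the fitted curve at half-maximal effect; parasites grown with compound for 72 h before DNA staining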
[14] = qHTS for differential inhibitors of proliferation of Plasmodium falciparum line Dd2 (AID 1882); settings: Potency: Plasmodium falciparum Dd2 proliferation inhibition; also: potency is read from the fitted curve at half-maximal effect; nearly all actives have a fitted effect of over 65% in size
How it was run: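 SYBR Green I DNA fluorescence read-out, ex 485/em 535 nm. Signals were normalized to 0.29 uM artemisinin and DMSO wells, then corrected using vehicle-only plates flanking each stack. Parasite growth ran 72 h in erythrocytes before lysis.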

[15] = qHTS for differential inhibitors of proliferation of Plasmodium falciparum line W2 (AID 1883); settings: Potency: Plasmodium falciparum W2 proliferation inhibition;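 also: potency is read from the fitted curve at half-maximal effect; parasites grown with compound for 72 h before lysis and staining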
[16] = qHTS for differential inhibitors of proliferation of Plasmodium falciparum line HB3 (AID 1886); settings: Potency: Plasmodium falciparum HB3 proliferation inhibition;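 also: potency is read from the fitted curve at half-maximal effect; parasites grown with compound for 72 h before SYBR Green readout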
[17] = biological target: Ferritin light chain (Equus caballus) (UniProt P02791); assay: qHTS Validation Assay for Identification of Novel General Anesthetics (AID 2323); also: % is scaled to controls: 0 for no effect and ±100 for the full control effect
How it was run: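 Apoferritin from horse spleen (10 uM) was mixed with 1-aminoanthracene at 50% saturation in PBS, then compounds were added. After 10 min at room temperature, fluorescence was read (ex 380 nm, em 535 nm) and normalized to free-probe and complex controls.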

[18] = biological target: ATP-dependent DNA helicase Q1 (Homo sapiens) (UniProt P46063); assay: qHTS Validation Assay for Inhibitors of RecQ-Like Dna Helicase 1 (RECQ1) (AID 2353);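 also: plate controls were DMSO vehicle for no effect and enzyme-free control for full effect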
How it was run: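 50 nM RECQ1T1 preincubated 15 min with compound in Tris pH 8.0 buffer with MgCl2, DTT, Tween-20 and 2.5 ug/ml poly(dI-dC); started with 200 nM TAMRA/BHQ-2 forked duplex and 2 mM ATP. Unwinding read as fluorescence (525/598 nm), two reads 2 h apart.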

[19] = biological target: RecQ-like DNA helicase BLM (Homo sapiens) (UniProt P54132); assay: qHTS Validation Assay for Inhibitors of Bloom's syndrome helicase (BLM) (AID 2364);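 also: plate controls were DMSO vehicle for no effect and enzyme-free control for full effect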
How it was run: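 Forked 20-bp duplex substrate (200 nM, TAMRA/BHQ-2) plus 2 mM ATP added after 15 min compound preincubation with 50 nM enzyme, pH 8.0, poly(dI-dC) 2.5 ug/ml. Strand separation followed by fluorescence (525/598 nm) over 2 h, normalized to enzyme-free and DMSO controls.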

[20] = Validation screen for inhibitors of Lassa infection (AID 463096; calls by dose curve; also: % is scaled to controls: 0 for no effect and ±100 for the full control effect)
[21] = Quantitative high throughput screen for delayed death inhibitors of the malarial parasite plastid, 48 hour incubation (AID 488752); also: potency is read from the fitted curve at half-maximal effect; nearly all actives have a fitted effect of over 65% in size
How it was run: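 One parasite generation (48 h, 37 C, 5% CO2) of luciferase-reporter P. falciparum in erythrocytes is run with test compound; decreased luminescence indicates inhibited growth.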

[22] = biological target: M-phase phosphoprotein 8 (Homo sapiens) (UniProt Q99549); assay: qHTS Validation Assay for Inhibitors for MPP8 Chromodomain Interactions with Methylated Histone Tails (AID 488949); also: potency is read from the fitted curve at half-maximal effect; nearly all actives have a fitted effect of over 55% in size
How it was run: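 Disruption of the preformed MPP8–trimethyl-H3K9 peptide complex (both 50 nM, 30 min, RT) is measured after 30 min compound exposure, using AlphaScreen proximity beads; aurintricarboxylic acid titration serves as plate control.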

[23] = biological target: Transient receptor potential cation channel subfamily V member 1 (Homo sapiens) (UniProt Q8NER1); assay: HTS Assay for Compounds that Act as Enhancers of the Vanilloid Receptor 1 (AID 488979); also: 0% is about no effect
How it was run: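 Calcium influx kinetics via Fluo-8 (480/520 nm) in TRPV1-expressing cells, 2000/well cultured overnight at 35.5C. Compound-alone read 3 min (agonist phase), followed by EC20 capsaicin challenge for 2 min (enhancer phase).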

[24] = biological target: Thyrotropin receptor (Homo sapiens) (UniProt P16473); assay: qHTS Assay for Antagonists of the Thyroid Stimulating Hormone Receptor (AID 488980); also: 0% is about no effect
How it was run: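 Cells expressing human TSHR (HEK293) are dispensed in HBSS/HEPES containing 70 uM RO 20-1724, compound is added, then TSH at EC80 (4 nM final). Antibody in lysis buffer follows, 30 minutes at room temperature before HTRF detection.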

[25] = biological target: Thyrotropin-releasing hormone receptor (Homo sapiens) (UniProt P34981); assay: qHTS for Small Molecule Agonists and Allosteric Enhancers of Human TRH Receptor: Validation Screen for Agonists (AID 493127;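 active = calcium activation more than 3 SD above the typical response in the agonist read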;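 also: intracellular calcium rise by fluo-8 fluorescence before TRH EC20 addition; 0% is about no effect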); settings: TRH receptor agonist cell assay; at 2 µM; stronger effect = higher value
How it was run: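 Gq-coupled calcium mobilization in TRHR cells after compound addition, monitored kinetically with fluo-8 dye on an FDSS reader.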

[26] = biological target: Galactokinase (Homo sapiens) (UniProt P51570); assay: qHTS Validation Assay for Inhibitors of Human Galactokinase (GALK) (AID 493189); also: 0% is about no effect
How it was run: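 Compounds were pin-transferred into ATP buffer, then GALK-galactose mix was added (final 5 nM enzyme, 100 uM galactose, 35 uM ATP). After 1 h at room temperature, remaining ATP was measured luminescently.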

Sequence of Glucocorticoid receptor (Homo sapiens) (P04150 whole entry, looked up, the tested form may be a part): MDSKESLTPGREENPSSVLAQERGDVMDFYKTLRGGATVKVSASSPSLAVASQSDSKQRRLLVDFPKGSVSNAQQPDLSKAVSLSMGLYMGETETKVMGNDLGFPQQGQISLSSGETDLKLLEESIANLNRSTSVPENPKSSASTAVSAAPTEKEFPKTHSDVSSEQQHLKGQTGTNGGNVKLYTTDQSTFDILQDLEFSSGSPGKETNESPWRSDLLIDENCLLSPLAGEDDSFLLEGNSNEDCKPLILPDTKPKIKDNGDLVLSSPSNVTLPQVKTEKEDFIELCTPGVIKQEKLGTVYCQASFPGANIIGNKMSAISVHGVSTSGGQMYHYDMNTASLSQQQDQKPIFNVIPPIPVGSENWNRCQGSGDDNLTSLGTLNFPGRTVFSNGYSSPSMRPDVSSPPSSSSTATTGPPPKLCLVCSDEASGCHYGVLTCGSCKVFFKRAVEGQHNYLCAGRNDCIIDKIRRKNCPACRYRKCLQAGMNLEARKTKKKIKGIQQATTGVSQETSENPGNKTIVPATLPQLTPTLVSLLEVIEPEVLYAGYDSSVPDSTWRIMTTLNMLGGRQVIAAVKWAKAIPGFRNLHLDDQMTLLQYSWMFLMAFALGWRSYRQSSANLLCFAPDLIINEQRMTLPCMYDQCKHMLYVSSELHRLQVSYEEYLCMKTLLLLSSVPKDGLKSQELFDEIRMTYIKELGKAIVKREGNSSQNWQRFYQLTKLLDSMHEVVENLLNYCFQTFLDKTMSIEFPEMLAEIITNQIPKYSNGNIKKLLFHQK
Sequence of Ferritin light chain (Equus caballus) (P02791 2-175 limits assumed): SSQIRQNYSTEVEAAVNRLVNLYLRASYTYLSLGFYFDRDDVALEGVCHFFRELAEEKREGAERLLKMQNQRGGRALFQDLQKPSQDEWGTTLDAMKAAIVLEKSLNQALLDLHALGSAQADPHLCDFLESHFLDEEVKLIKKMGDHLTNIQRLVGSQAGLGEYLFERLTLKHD
Sequence of RecQ-like DNA helicase BLM (Homo sapiens) (P54132 whole entry, looked up): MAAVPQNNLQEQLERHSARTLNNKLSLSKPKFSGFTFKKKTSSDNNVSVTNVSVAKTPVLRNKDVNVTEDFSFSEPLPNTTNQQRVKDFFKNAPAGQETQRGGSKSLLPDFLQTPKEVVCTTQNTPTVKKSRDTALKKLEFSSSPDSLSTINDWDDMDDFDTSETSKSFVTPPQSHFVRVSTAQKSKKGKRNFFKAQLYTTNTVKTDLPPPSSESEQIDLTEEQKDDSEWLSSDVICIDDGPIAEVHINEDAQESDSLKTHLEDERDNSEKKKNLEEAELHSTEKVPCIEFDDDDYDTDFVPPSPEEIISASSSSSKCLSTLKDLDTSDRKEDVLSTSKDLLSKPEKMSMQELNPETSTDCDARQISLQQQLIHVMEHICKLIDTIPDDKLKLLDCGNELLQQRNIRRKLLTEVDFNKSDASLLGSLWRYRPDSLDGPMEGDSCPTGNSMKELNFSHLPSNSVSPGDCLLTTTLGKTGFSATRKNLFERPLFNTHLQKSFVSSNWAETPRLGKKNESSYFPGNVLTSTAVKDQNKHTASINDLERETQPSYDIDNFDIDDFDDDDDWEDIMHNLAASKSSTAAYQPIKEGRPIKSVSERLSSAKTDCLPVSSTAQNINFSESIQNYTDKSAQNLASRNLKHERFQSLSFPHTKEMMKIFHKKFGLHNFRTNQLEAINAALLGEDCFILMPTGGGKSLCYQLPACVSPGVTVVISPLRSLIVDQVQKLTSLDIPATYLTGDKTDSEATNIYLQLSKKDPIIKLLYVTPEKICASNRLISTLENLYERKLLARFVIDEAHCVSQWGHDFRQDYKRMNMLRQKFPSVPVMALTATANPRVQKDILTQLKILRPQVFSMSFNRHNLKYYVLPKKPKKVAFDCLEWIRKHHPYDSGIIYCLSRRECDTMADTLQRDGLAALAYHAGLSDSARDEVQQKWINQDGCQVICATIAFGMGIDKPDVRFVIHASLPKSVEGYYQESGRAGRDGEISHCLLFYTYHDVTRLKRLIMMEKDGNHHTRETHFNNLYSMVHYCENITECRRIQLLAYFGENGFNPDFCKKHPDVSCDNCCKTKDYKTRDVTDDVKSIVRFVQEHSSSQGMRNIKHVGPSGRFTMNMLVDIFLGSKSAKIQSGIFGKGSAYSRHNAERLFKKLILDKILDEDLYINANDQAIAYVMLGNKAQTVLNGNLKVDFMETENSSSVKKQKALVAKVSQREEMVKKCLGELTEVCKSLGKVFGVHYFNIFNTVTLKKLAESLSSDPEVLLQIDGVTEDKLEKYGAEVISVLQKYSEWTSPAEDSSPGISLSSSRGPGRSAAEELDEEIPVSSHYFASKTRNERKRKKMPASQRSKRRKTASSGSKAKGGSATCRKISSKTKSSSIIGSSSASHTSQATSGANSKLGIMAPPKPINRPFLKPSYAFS
Sequence of ATP-dependent DNA helicase Q1 (Homo sapiens) (P46063 whole entry, looked up): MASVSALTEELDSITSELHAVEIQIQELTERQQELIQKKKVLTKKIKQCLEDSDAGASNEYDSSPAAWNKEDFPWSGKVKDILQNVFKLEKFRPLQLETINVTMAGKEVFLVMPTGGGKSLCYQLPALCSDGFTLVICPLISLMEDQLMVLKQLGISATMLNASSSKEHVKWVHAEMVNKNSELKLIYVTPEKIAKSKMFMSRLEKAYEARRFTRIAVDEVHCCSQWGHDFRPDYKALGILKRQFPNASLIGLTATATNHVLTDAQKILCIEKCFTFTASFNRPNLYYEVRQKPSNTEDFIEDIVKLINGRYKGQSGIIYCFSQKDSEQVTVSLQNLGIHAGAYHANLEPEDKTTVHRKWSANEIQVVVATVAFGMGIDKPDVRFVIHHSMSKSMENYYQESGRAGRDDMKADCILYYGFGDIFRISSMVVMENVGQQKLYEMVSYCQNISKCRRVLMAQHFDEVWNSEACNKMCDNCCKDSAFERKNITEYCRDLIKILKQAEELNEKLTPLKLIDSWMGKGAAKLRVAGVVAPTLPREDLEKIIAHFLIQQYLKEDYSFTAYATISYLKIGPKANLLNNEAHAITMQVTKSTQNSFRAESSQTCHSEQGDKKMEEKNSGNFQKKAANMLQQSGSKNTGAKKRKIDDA
Sequence of Thyrotropin receptor (Homo sapiens) (P16473 whole entry, looked up): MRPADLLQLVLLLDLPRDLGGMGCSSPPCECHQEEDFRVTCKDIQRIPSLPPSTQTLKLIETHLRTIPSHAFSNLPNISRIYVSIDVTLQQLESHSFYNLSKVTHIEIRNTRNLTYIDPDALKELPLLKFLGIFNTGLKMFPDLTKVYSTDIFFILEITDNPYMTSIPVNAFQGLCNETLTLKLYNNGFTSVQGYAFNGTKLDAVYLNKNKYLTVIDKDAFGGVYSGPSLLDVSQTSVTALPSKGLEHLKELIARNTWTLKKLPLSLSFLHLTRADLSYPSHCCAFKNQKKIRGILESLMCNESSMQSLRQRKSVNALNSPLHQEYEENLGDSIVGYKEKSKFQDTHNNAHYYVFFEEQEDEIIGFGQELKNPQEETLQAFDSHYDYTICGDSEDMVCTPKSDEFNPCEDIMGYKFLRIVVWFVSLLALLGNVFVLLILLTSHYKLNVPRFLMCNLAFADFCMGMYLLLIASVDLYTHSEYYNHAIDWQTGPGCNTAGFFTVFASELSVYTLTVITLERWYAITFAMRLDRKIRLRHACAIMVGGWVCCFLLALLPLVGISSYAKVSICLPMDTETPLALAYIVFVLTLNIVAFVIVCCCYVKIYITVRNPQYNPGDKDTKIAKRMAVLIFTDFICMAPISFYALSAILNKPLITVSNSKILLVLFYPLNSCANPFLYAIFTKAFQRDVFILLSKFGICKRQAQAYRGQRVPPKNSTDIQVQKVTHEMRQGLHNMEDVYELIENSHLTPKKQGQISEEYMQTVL
Sequence of M-phase phosphoprotein 8 (Homo sapiens) (Q99549 whole entry, looked up): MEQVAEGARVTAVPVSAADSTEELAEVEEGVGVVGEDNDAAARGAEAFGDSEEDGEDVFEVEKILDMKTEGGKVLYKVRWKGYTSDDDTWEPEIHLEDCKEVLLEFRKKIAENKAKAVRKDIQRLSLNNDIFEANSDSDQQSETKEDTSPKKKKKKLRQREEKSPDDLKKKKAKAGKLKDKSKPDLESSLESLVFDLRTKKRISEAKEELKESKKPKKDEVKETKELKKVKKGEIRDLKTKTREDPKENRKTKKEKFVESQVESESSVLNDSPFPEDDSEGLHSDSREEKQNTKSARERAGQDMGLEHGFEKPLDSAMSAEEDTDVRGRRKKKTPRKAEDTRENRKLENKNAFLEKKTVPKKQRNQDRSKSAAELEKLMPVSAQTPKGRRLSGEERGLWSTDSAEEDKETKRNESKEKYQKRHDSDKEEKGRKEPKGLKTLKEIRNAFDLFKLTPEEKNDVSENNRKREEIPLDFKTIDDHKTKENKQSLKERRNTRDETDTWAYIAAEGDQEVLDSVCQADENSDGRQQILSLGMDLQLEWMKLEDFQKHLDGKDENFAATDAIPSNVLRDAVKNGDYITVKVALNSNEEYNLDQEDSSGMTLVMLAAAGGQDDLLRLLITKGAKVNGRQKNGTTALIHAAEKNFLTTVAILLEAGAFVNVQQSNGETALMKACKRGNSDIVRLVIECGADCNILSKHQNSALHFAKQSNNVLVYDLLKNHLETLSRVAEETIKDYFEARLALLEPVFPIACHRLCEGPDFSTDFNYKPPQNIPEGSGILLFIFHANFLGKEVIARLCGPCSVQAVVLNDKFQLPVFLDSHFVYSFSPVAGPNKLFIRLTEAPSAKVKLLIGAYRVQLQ
Sequence of Thyrotropin-releasing hormone receptor (Homo sapiens) (P34981 whole entry, looked up): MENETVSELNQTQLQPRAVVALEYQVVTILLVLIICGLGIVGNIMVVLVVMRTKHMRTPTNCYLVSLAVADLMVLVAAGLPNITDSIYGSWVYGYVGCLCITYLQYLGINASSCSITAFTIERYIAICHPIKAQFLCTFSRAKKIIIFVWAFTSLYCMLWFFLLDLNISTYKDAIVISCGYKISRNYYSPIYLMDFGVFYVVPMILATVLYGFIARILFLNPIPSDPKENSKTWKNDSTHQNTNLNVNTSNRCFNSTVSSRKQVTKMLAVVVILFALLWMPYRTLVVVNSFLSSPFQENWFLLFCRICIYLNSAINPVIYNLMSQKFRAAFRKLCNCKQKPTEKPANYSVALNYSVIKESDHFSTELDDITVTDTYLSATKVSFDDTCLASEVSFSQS

C[C@](N)(CCP(=O)(O)O)C(=O)O
-20.7%: max response ([3]; measured here: lipid channel max response)
inactive: Potency [1] > 46 µM | outcome [2] | activity change, negative = inhibition ([3]; at 57.5 µM (top of the series)) 6.09% | Potency [4] | Potency [5] | Potency [6]
-23.4%: max response ([3]; measured here: cell count channel max response)

CN1CCc2cc(O)cc3c2C1Cc1ccc(O)c(O)c1-3 (stereo not given)
active: Potency [10] 8.91 µM | Potency [11] 8.91 µM | Potency [12] 11.2 µM | Potency [13] 12.6 µM | Potency [14] 8.91 µM | Potency [15] 6.31 µM | Potency [16] 12.6 µM | Potency [21] 18.5 µM | Potency [22] 22.4 µM | Potency [5] 18.9 µM
inactive: Potency [7] | Potency [8] | outcome [9] | outcome [17] | Potency [18] | Potency [19] | Potency [20] | outcome [23] | outcome [24] | activation [25] 1.44% | outcome [26] | Potency [6]
